Only some compounds are listed: those with a hit (about 9% of all), similar ones and a draw of the others.
ALDH1A1 block: blocks purified human ALDH1A1 activity; P00352; Purified ALDH1A1, NADH fluorescence, propionaldehyde substrate; Potency, µM (doses to about 75.3 µM), for the others: at the highest dose activity, negative = inhibition, usual class: inhibitors; 7.3% of 220,000 active;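 further: potency means the concentration at half of the fitted maximal effect; plate controls were no enzyme wells and a reference inhibitor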
Target sequence (P00352 whole entry, looked up): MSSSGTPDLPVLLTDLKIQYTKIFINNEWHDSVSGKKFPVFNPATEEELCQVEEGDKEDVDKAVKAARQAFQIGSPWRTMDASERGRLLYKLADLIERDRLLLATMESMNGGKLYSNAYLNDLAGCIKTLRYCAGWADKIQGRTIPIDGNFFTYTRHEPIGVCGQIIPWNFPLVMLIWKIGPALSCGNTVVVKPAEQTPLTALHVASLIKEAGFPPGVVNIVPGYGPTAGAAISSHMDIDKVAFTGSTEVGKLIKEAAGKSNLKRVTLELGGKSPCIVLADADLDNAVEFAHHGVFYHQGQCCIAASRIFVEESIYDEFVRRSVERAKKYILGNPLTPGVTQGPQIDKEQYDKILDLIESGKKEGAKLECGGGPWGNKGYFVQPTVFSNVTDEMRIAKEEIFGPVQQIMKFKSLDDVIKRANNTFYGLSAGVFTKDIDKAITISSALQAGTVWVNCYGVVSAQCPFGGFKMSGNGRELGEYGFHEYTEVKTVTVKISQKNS
IMPase inh: IMPase inhibition in cells; CHO-M1 cells, IP1 accumulation, HTRF TR-FRET ratio; P97697; 120,000 tested, under 10 active; inhibition (IP1 accumulation), % at 46.1 µM; active means well fitted curve in the direction sought with a large enough effect in the signal ratio, not every such curve was filed as active; inconclusive means small, poorly fitted or top-dose-only effect, or a change in a side signal; inactive means no such curve, though single readings can be large or run the other way; the % refers to the signal ratio;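 further: cells stimulated with carbachol in lithium chloride buffer; plate controls were DMSO basal wells for no effect and reference inhibitor wells for full effect; higher means more IMPase inhibition seen as more IP1 and lower FRET ratio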
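Measured: the HTRF emission ratio (665/620 nm) plus the 620 nm donor channel, each fitted to the Hill equation to give AC50. Cells were CHO-M1 given compounds up to 46 uM and a 30 min carbachol stimulation at 37C.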
HPGD block: HPGD (human) dehydrogenase inhibition; P15428; purified HPGD, NADH fluorescence kinetic, PGE2 substrate; Potency, µM, inactives show at the highest dose activity change, negative = inhibition, hits mostly inhibitors; 4.3% of 150,000 active; further: potency means the concentration at half of the fitted maximal effect
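20 nM HPGD preincubated 15 min at room temperature with compound in 50 mM Tris-HCl pH 8, 0.01% Tween 20. Started with 1 mM NAD+ and 30 uM prostaglandin E2; NADH fluorescence (360/450 nm) read 5 times over 30-s intervals, last minus first.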
Numbers without * were called inactive; u = inconclusive; x = not tested or not shown; [ ] = remark or other dose. Unless noted, the call rests on the fitted dose curve; in most records, active means well fitted inhibition curve with a large enough effect (not every such curve was filed as active); inconclusive means small, poorly fitted or top-dose-only effect, or another doubt; inactive means no such curve, though single readings can be large or run the other way. Unless noted, on the % scale 0 is the no-effect control and ±100 the full control effect.

SMILES	ALDH1A1 block	IMPase inh	HPGD block
O=C(NCc1cccs1)c1ccccc1[N+](=O)[O-]	8%	x	13µM*
O=C(NC1CCCC1)C1CCCN(S(=O)(=O)c2ccc(-n3cnnn3)cc2)C1 (stereo unspecified)	5%	4	-7%
CC(C)C12CN3CC(C(C)C)(CN(C1)C3c1ccc(Cl)cc1)C2=O (stereo unspecified)	x	-7	x
Cn1c(=O)c2c(nc(N3CCCCC3)n2CCSc2nc3ccccc3s2)n(C)c1=O	28µM*	3	-11%
CCC1(CC)NC(=O)N(CC(=O)OCC(=O)Nc2sccc2C#N)C1=O	-3%	x	x
CCCOc1ccc(C(=O)NCC(c2ccco2)N(C)C)cc1 (stereo unspecified)	u	10	-22%
S=c1[nH]nc(-c2ccco2)n1C1CCCCC1	u	-12	u
CC(C)[C@H](NC(=O)c1ccco1)C(=O)OCC(=O)Nc1cccc(F)c1	11%	x	x
Cc1ccccc1Nc1nc(-c2sc(NC(=O)c3ccccc3)nc2C)cs1	20µM*	-6	u
O=C(Cc1ccccc1)NNC1=NS(=O)(=O)c2ccccc21	3%	x	x
Cn1c(CN2CCCC2)nc2cc(NC(=O)c3cccs3)ccc21	u	x	-21%
O=C1CC(N2CCC(Cc3ccccc3)CC2)C(=O)N1CCc1ccccc1 (stereo unspecified)	2.2µM*	-11	-17%
Cc1ccccc1C(=O)c1c[nH]c(C(=O)NCCc2ccccn2)c1	22µM*	x	x
Cn1ccc(C(=O)Nc2ccc(Br)cc2Br)n1	-5%	x	u
Nc1ccc(S(=O)(=O)NNC(=O)C(=O)NNc2ccccc2)cc1	-1%	x	-6%
Cc1nc(SCC(=O)Nc2c(C)n(C)n(-c3ccccc3)c2=O)n[nH]1	14µM*	5	-15%
COCCCNC(=O)C1CCCN(S(=O)(=O)c2ccc(C)cc2)C1 (stereo unspecified)	0%	9	-16%
CC(=O)N[C@@H](Cc1c[nH]c2ccccc12)C(=O)OCC(=O)NCc1ccc2c(c1)OCO2	5µM*	x	x
COC(C1CCCCC1)C(C)C(OCc1cccc(Br)c1)C(C)CO (stereo unspecified)	20%[13.5 µM]	x	x
COc1ccc(OC)c(/C=C2\S/C(=N/NC(=O)c3ccc4ccccc4c3)NC2=O)c1	u	x	4µM*
COc1ccc(-n2c(=O)c(-c3ccc(F)cc3)nc3cnc(N4CCOCC4)nc32)cc1	-3%	x	x
Cc1ccc(Cn2c(-n3nc(C)cc3C)nc3c2c(=O)[nH]c(=O)n3C)cc1	11%	-14	-8%
O=C1CCC(C(=O)N(c2ccccc2)C2(C(=O)NC3CCCCC3)CCCCC2)N1 (stereo unspecified)	7.1µM*	11	x
CCOc1ccc(S(=O)(=O)N2CCCCC2)c2ccccc12	32µM*	-1	-29%
O=[N+]([O-])c1ccccc1CNc1ccc(F)c(Cl)c1	u	x	-5%
SMILES	ALDH1A1 block	IMPase inh	HPGD block
CC(C)c1c(Cl)c(O)c(-c2ccccc2)c(=O)n1-c1ccc(F)cc1	u	x	-3%
CC(C)[C@H](NC(=O)OCc1ccccc1)C(=O)OCC(=O)Nc1c(F)cccc1F	-6%	4	0%
O=C(c1cnn(C(=O)c2cccc(S(=O)(=O)N3CCOCC3)c2)c1)c1cc(Cl)cc(Cl)c1O	2%	x	x
CCNc1ccc(S(=O)(=O)N(C)C)cc1NCC(=O)Nc1c(F)cccc1F	u	-6	-18%
Cc1ccc(NC(=O)c2cc(N3C(=O)C=CC3=O)ccc2N2CCOCC2)cc1	0.35µM*	x	x
COc1ccc(N(C)C(=O)c2cn(C3CCCCC3)c(=O)c3c2c2ccccc2n3C)cc1	x	13	x
CC(C)[C@H](O)CC[C@@H](C)C1CC[C@H]2C3CC=C4C[C@@H](O)CC[C@]4(C)C3CC[C@]12C (stereo partly specified)	3%	x	x
CCOC(=O)CN1C(=O)N[C@@H](c2ccco2)C(C(=O)OC)=C1C	-9%[13.5 µM]	x	-13%
C[C@@H](COc1ccc(/C=C\c2ccccc2)cc1)[N+](C)(C)C	x	22	x
Cc1ccc(C)c(C(=O)CSc2n[nH]c(-c3ccncc3)n2)c1	5µM*	-5	x
CCOC(=O)COn1c(=O)c(-c2ccc(OC)c(OC)c2)[n+]([O-])c2ccccc21	35µM*	6	-25%
COCCn1c(SCC(=O)N2CCc3ccccc3C2)nc2cc(Cl)ccc2c1=O	u	x	-13%
Cc1ccc(CN2CCN(/N=C/c3cc([N+](=O)[O-])ccc3Cl)CC2)cc1	-1%	4	-6%
C=CCn1c(SCC(=O)Nc2sccc2C(N)=O)nc2sc(CC)cc2c1=O	u	15	-5%
Cc1ccc(S(=O)(=O)Oc2ccccc2/C=C2\SC(=O)NC2=O)cc1	13µM*	x	x
C#CCNC(=O)C1=C[C@@H](c2ccccc2)C[C@@H](OCc2ccc(CO)cc2)O1	-2%	x	x
N#Cc1c(NC(=O)C2C3C=CC(C3)C2C(=O)O)sc2c1CCCCC2 (stereo unspecified)	13µM*	x	x
CC1(C)CC(=O)C2=C(C1)OC(N)=C(C#N)C21CCN(C(=O)OCc2ccccc2)CC1	10µM*	20	-27%
N#Cc1cccc(-c2nc(Nc3ccccc3)c3ccccc3n2)c1	u	x	-14%
CCCCNC(=S)NC(=O)c1ccc(Cl)cc1Cl	25µM*	6	-17%
Cc1ccc(NC2CC(=O)N(c3ccc(C)cc3)C2=O)cc1 (stereo unspecified)	4%	-6	-8%
O=C(Oc1ccccc1)N1CCC2(CCCN(c3ccncc3)C2)CC1	-8%	x	-10%
Cn1c(SCC(=O)N2CCCC2=O)nnc1-c1ccccc1F	0%	x	x
CC(=O)N(Cc1cc2c(C)cc(C)cc2[nH]c1=O)C1CCCCC1	u	u	-22%
O=C(Nc1nnc(-c2ccncc2)o1)c1ccc(Br)s1	6%	x	x
SMILES	ALDH1A1 block	IMPase inh	HPGD block
Cc1ccc(S(=O)(=O)/N=C2/NC(=O)/C(=C/c3cccnc3)S2)cc1	3%	8	20µM*
CNC(=S)N/N=C/c1cn(Cc2ccc(F)cc2)c2ccccc12	28µM*	x	-15%
CSc1ccccc1NC(=O)CN(c1ccccc1Br)S(C)(=O)=O	8%	x	-12%
Cc1ccc(Oc2ccc(-c3nnc(-c4ccccc4)o3)cc2[N+](=O)[O-])cc1C	-9%	x	-16%
c1ccc(Nc2cc(Nc3ccccc3)[nH]n2)cc1	u	3	-12%
N#Cc1c2c(c[nH]c1=O)CCN2Cc1ccccc1	2%	2	u
O=[N+]([O-])c1cc(Br)c(O)c(/C=N/Nc2nnnn2-c2cccc3ccccc23)c1	18µM*	2	u
O=C(CN1CCSCC1)N1CCc2[nH]c3ccc(Br)cc3c2C1	15µM*	9	-6%
O=C(NCCCn1ccnc1)/C(=C\c1cccnc1)NC(=O)c1cccc(Br)c1	3%	x	3%
CC(=NC(C)C)C1=C(O)CCC1=O	9%	-3	-2%
Cc1c(C(=O)NCc2n[nH]c(=S)n2-c2ccc(F)cc2)cccc1[N+](=O)[O-]	-1%	x	x
O=C(O)CCC(=O)NNC(=O)CCCOc1ccc(Cl)cc1Cl	9%	2	-10%
COc1ccccc1N(O)C1CC(=O)N(c2ccc(Br)cc2)C1=O (stereo unspecified)	18µM*	1	28µM*
Cc1ccc(NC(=O)C2CCN(c3cnccn3)CC2)cc1C	-7%	x	x
Cc1nn(C)c(C)c1C1Nc2ccccc2C(=O)N1O (stereo unspecified)	u	u	-3%
CCCCCCN(C(=O)CCCCCN1C(=O)NC(c2ccccc2-c2ccccc2)C(C(=O)OCc2ccccc2)=C1C)C(C(=O)NCCCC)c1ccc(OCC(=O)OC)c(C(=O)OC)c1 (stereo unspecified)	35µM*	x	-12%
NCCC(O)(P(=O)(O)O)P(=O)(O)O	-5%	x	-10%
CCOC(=O)c1cnc(SC2CCc3ccccc3C2=O)nc1N (stereo unspecified)	32µM*	-8	28µM*
COc1ccc(C(=O)NC(=S)Nc2cccc(NC(=O)c3ccco3)c2)cc1[N+](=O)[O-]	3.5µM*	u	-8%

Source: PubChem
